# From PubChem BioAssay (NCATS)
# Records with an inconclusive call do not appear. Activity calls are given as the source filed them. Calls follow the shape of the dose curve; as a rule, active = well fitted inhibition curve with a large enough effect; inconclusive = small, poorly fitted or top-dose-only effect; inactive = flat fitted curve, though single readings scatter.
# System: Zika virus NS2B-NS3 protease
# Test: Primary screen GU AMC qHTS for Zika virus inhibitors (AID 1347154);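 also: 0% = no-inhibitor control and -100% = no-enzyme control; nearly all actives have a fitted effect of over 70% in size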
# Settings: Zika NS2B-NS3 unlinked protease, AMC fluorogenic substrate; series mostly up to 54.1 µM; activity change, negative = inhibition: at the top concentration
# Method in brief: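 Unlinked Zika NS2B hydrophilic domain/NS3 protease domain noncovalent complex (25 nM final) in 10 mM Tris-HCl pH 8.0, 0.01% Tween 20, with AMC peptide substrate. Fluorescence (ex 340, em 450 nm) change over 15 min, room temperature; percent inhibition fitted to 4-parameter Hill equation.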
SMILES,"activity change, negative = inhibition",Potency
COc1cc([C@@H]2c3cc4c(cc3[C@@H](O[C@@H]3O[C@@H]5CO[C@@H](C)O[C@@H]5[C@H](O)[C@@H]3O)[C@H]3COC(=O)[C@H]23)OCO4)cc(OC)c1O,14% (inactive),–
N#Cc1c(N(CC(=O)O)CC(=O)O)sc(C(=O)O)c1CC(=O)O,-10.5% (inactive),–
OC[C@H]1O[C@@H](OCCc2ccc(O)cc2)[C@H](O)[C@@H](O)[C@H]1O,1.2% (inactive),–
OCCn1cc(-c2ccc3c(c2)CCC3=NO)c(-c2ccncc2)n1,-1.09% (inactive),–
COC1CCC(C(=O)c2ccc3nc4c(cc3c2)CCCO4)CC1 (configuration not stated),-1.28% (inactive),–
COc1ccnc(CS(=O)c2nc3ccc(OC(F)F)cc3[nH]2)c1OC (configuration not stated),–,inactive
CCC[C@H](Nc1nc(-c2ccc(NC(=O)NCC)c(OC)c2)ncc1C)c1cccnc1,16.7% (inactive),–
N[C@@H](CC(=O)N1CCn2c(nnc2C(F)(F)F)C1)Cc1cc(F)c(F)cc1F,4.35% (inactive),–
CCC(=C(CC)c1ccc(O)cc1)c1ccc(O)cc1,-11.7% (inactive),–
O=C(Nc1cccc(Cl)c1)Nc1ncc(CCNc2ncnc3ccsc23)s1,-14.3% (inactive),–
CCC(=O)NCC[C@@H]1CCc2ccc3c(c21)CCO3,6.97% (inactive),–
C=C[C@@H]1CN2CCC1C[C@@H]2C(O)c1ccnc2ccc(OC)cc12 (some centres not stated),-20.6% (inactive),–
C[C@]12C=CC(=O)C=C1CC[C@@H]1[C@@H]2[C@@H](O)C[C@@]2(C)[C@@H]1CC[C@]2(O)C(=O)CO,6.13% (inactive),–
CCC=CC[C@H]1C(=O)CC[C@@H]1CC(=O)OC,22.5% (inactive),–
CC(C)CN(C[C@H](O)[C@H](Cc1ccccc1)NC(=O)O[C@H]1CCOC1)S(=O)(=O)c1ccc(N)cc1,-6.29% (inactive),–
CC1=C[C@@H]2[C@@H]([C@@H](O)C[C@@]3(C)[C@H]2C[C@@H](C)[C@]3(O)C(=O)CO)[C@@]2(C)Cc3cnn(-c4ccccc4)c3C=C12,-6.46% (inactive),–
NC(=O)c1ncn([C@@H]2O[C@H](CO)[C@@H](O)[C@@H]2O)n1,7.1% (inactive),–
CN(C)CCN(C)C(=O)c1ccc(NC(=O)Nc2ccc(-c3nc(N4CCOCC4)c4ccn(CC(F)(F)F)c4n3)cc2)cc1,7.13% (inactive),–
Cc1[nH]c(C=C2C(=O)Nc3ccc(S(=O)(=O)N(C)c4cccc(Cl)c4)cc32)c(C)c1C(=O)N1CCN(C)CC1,7.48% (inactive),–

SMILES,"activity change, negative = inhibition",Potency
CNC(=O)[C@H](CC1=CN=C2C=CCC=C12)NC(=O)[C@@H](CC(=O)NO)CC(C)C,6.32% (inactive),–
Nc1ncnc2c1ncn2[C@@H]1O[C@H](CO)[C@@H](O)[C@@H]1O,–,inactive
CN(C)S(=O)(=O)c1ccc2c(c1)C(=Cc1cc3c([nH]1)CCCC3)C(=O)N2,13% (inactive),–
OC[C@H]1O[C@@H](O[C@H]2[C@@H](O)[C@@](O)(CO)O[C@@H]2CO)[C@H](O)[C@@H](O)[C@@H]1O,-1.02% (inactive),–
CC1(C)OC2CC3C4CC(F)C5=CC(=O)C=CC5(C)C4C(O)CC3(C)[C@]2(C(=O)CO)O1 (some centres not stated),8.05% (inactive),–
CCOC(=O)c1c(CSc2ccccc2)n(C)c2cc(Br)c(O)c(CN(C)C)c12,-4.56% (inactive),–
FC(F)(F)c1ccc(C=Cc2nc(COc3ccc(CCCCn4ccnn4)cc3)co2)cc1,10.3% (inactive),–
Cc1cccc(-c2[nH]c(C(C)(C)C)nc2-c2ccc3c(c2)OCO3)n1,0.608% (inactive),–
CNC1[C@H](O)C(O[C@@H]2C(O)C(O[C@H]3O[C@H]([C@@H](C)NC)CC[C@H]3N)[C@@H](N)C[C@H]2N)OC[C@]1(C)O (some centres not stated),-4.25% (inactive),–
Cc1ccc(NC(=O)c2ccc(CN3CCN(C)CC3)cc2)cc1Nc1nc(-c2cccnc2)cs1,14.2% (inactive),–
O=C(O)C1=CO[C@@H](O[C@@H]2O[C@H](CO)[C@H](O)[C@H](O)[C@H]2O)[C@@H]2C(CO)=CC[C@H]12,8.14% (inactive),–
CCC(C)SSc1ncc[nH]1 (configuration not stated),-0.983% (inactive),–
COc1cc2c(cc1OC)CC(=O)N(CCCN(C)C[C@H]1Cc3cc(OC)c(OC)cc31)CC2,83% (inactive),–
CN1CCC[C@H]1CCO[C@](C)(c1ccccc1)c1ccc(Cl)cc1,5.68% (inactive),–
COc1ccc(CCN(C)CCCOc2ccc(S(=O)(=O)c3[nH]c4ccccc4c3C(C)C)cc2)cc1OC,2.04% (inactive),–
Cc1ccc(C2=Nc3ccc(Cl)cc3OC2)cc1,-13.6% (inactive),–
CNc1nc(-c2ccc3c(N)n[nH]c3c2)cc(N2C[C@@H](C(=O)NC3CCCCC3)CC[C@@H]2C)n1,-4.38% (inactive),–
COc1ccc(-c2oc3c(CC=C(C)C)c(O)cc(O)c3c(=O)c2O)cc1,3.47% (inactive),–
